Screening results deposited in PubChem BioAssay by National Center for Advancing Translational Sciences (NCATS).
NPC1 promoter act = activates the NPC1 promoter | Huh7 NPC1 promoter luciferase reporter, 24 h | Potency, µM (top dose mostly 9.22 µM), usual class: activators | 2.4% of 320,000 active | AID 485313; also: nearly all actives have a fitted effect of over 60% in size
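Compounds in DMSO were transferred onto Huh7 NPC1-luciferase reporter cells pre-incubated 2 h; after 24 h at 37 °C, Amplite reagent was dispensed and luminescence recorded 10 min later.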
Rab9 promoter act = Rab9 promoter activation; Huh7 Rab9 promoter-luciferase reporter, luminescence, 24 h; Potency, µM (top dose mostly 9.22 µM), usual class: activators; 2.8% of 320,000 active; also: nearly all actives have a fitted effect of over 60% in size
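Cells were plated at 1500 per well in reduced-serum medium with 10% FBS and left 2 h. Compound in DMSO was then added for 24 h at 37 °C. Reporter signal was read by luminescence after 10 min with luciferase detection reagent.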
ELG1 genotoxic = induces genotoxicity in HEK293T cells with luciferase-tagged ELG1. Potency, µM (titrated, usually from 46 µM), actives largely listed as activators. AID 504466. HEK293T ELG1-luciferase reporter, luminescence, 16 h. 1.3% of 330,000 active; also: nearly all actives have a fitted effect of over 60% in size
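Step 1: seed 2,000 HEK293T ELG1-luciferase cells per well. Step 2: add compound or DMSO, incubate 16 hr at 37 °C. Step 3: ONE-Glo, 30 min at room temperature, read luminescence.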
SMN2 splice up = increases expression of the SMN2 splice variant | HEK293 SMN2-luciferase splicing reporter, luminescence, 30-36 h | Potency, µM (highest dose often 46.1 µM), most hits filed as activators | 2.8% of 210,000 active | AID 1458; also: nearly all actives have a fitted effect of over 55% in size
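HEK293 cells carry an SMN2 […]–luciferase reporter in which exon 7 inclusion puts luciferase in frame. Cells were plated 10-12 h before compound addition, then incubated 30-36 h at 37C. ONE-Glo luminescence was read; sodium butyrate at 4.5 mM final served as control.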
FLuc modulator = inhibits or activates purified firefly luciferase, miR-21 counter-screen | purified FLuc, Km substrates, luminescence inhibition | 6.9% of 360,000 active | Potency, µM (titrated, usually from 57.5 µM), hits mostly inhibitors; also: nearly all actives have a fitted effect of over 55% in size
Target sequence (P08659 whole entry, looked up): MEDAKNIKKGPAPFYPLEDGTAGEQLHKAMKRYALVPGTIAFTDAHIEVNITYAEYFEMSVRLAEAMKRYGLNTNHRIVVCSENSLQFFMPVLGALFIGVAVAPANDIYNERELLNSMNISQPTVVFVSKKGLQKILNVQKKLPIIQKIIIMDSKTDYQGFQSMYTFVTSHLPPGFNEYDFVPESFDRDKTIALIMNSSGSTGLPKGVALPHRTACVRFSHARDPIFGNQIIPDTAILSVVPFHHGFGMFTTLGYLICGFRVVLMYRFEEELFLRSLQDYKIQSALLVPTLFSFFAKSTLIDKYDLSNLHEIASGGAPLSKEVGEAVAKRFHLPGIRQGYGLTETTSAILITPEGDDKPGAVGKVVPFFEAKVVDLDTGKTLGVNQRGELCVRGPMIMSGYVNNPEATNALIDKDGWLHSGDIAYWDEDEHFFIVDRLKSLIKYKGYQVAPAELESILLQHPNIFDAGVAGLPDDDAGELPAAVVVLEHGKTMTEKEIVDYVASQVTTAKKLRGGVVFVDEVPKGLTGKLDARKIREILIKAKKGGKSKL
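Purified P. pyralis luciferase (10nM final) with 10uM D-luciferin and 10uM ATP (Km levels) in 50mM Tris acetate pH 7.5, 10mM Mg acetate, 0.01% Tween-20, 0.05% BSA; qHTS 6-point titration, ~60 µM downward; luminescence read.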
KinaseGlo FLuc = blocks Kinase-Glo luciferase, a counter-screen artifact. Q27757. Kinase-Glo luciferase, ATP luminescence, 8 min. Potency, µM (highest dose often 38.3 µM), actives largely listed as inhibitors. 0.28% of 200,000 active; also: nearly all actives have a fitted effect of over 60% in size
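Compound is pinned into ATP-containing buffer (10 uM ATP, imidazole pH 7.2, 7 mM MgCl2). Kinase-Glo luciferase reagent is then added. Light output is recorded following an 8-min room-temperature incubation.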
Numbers stand for hits; [ ] = remark or other dose. In the library only some 7.4% were active in any assay of this set; here they are far more common. Calls follow the shape of the dose curve; as a rule, active = well fitted curve in the direction sought with a large enough effect; inconclusive = small, poorly fitted or top-dose-only effect, or another doubt; inactive = no such curve, though single readings can be large; an effect the other way counts as inactive or inconclusive.

Results for Cc1nn(C)c(C(=O)Nc2ccc(S(=O)(=O)NC34CC5CC(CC(C5)C3)C4)cc2)c1Br ?
NPC1 promoter act: 1.4µM; Rab9 promoter act: 1.6µM; ELG1 genotoxic: inactive; SMN2 splice up: 1µM; FLuc modulator: inactive; KinaseGlo FLuc: inactive

How did C[C@@H]1C(=O)NC2=Nc3cccc(Cl)c3CN21 do in these assays?
NPC1 promoter act: inactive; Rab9 promoter act: inactive; SMN2 splice up: inactive; KinaseGlo FLuc: inactive

Results for CCN1CCN(Cc2ccc(NC(=O)c3cc(NC(=O)C(=O)c4c[nH]c5ccccc45)cc(OC)c3)cc2C(F)(F)F)CC1 ?
NPC1 promoter act: inactive; Rab9 promoter act: inactive; ELG1 genotoxic: inactive; FLuc modulator: 9.5µM

How did CCOC(=O)c1sc(NC(=O)c2cccc(S(=O)(=O)N(CC)CC)c2)cc1C do in these assays?
NPC1 promoter act: inactive; Rab9 promoter act: inactive; ELG1 genotoxic: inactive; SMN2 splice up: inactive; FLuc modulator: inconclusive; KinaseGlo FLuc: inactive

How did CC(=O)c1sc(NC(=O)c2ccc(F)c(S(=O)(=O)N3CCOCC3)c2)nc1C do in these assays?
NPC1 promoter act: inactive; Rab9 promoter act: inactive; ELG1 genotoxic: inactive; FLuc modulator: 19µM

How did COC(=O)N/N=C(\C)c1ccc(-n2ccnc2)cc1 do in these assays?
NPC1 promoter act: inactive; Rab9 promoter act: inactive; ELG1 genotoxic: inactive; SMN2 splice up: inactive; FLuc modulator: inactive; KinaseGlo FLuc: inactive

Results for Cc1cccc(NC(=S)NNC(=O)c2csc(C(C)C)c2)c1 ?
NPC1 promoter act: 2.5µM; Rab9 promoter act: 1.8µM; ELG1 genotoxic: inactive; SMN2 splice up: 11µM; FLuc modulator: 5.4µM; KinaseGlo FLuc: inactive

What do the screens show for `COc1ccc(C(=O)Nc2cccc(C(=O)NCc3ccccc3)c2)cc1`?
NPC1 promoter act: inactive; Rab9 promoter act: inactive; ELG1 genotoxic: inactive; SMN2 splice up: inactive; FLuc modulator: 12µM; KinaseGlo FLuc: inactive

What do the screens show for `O=C(CSc1ncccc1-c1nc2ccccc2[nH]1)NCc1ccco1`?
NPC1 promoter act: inactive; Rab9 promoter act: inactive; ELG1 genotoxic: inconclusive; SMN2 splice up: inactive; FLuc modulator: 24µM; KinaseGlo FLuc: inactive

What do the screens show for `O=C(N/N=C/c1ccccn1)c1cc(C2CC2)[nH]n1`?
NPC1 promoter act: inconclusive; Rab9 promoter act: 1.58µM; ELG1 genotoxic: 18.3µM; SMN2 splice up: inconclusive; FLuc modulator: 19µM; KinaseGlo FLuc: inactive

What do the screens show for `CC(=O)Nc1cc(C(=O)OCC(=O)c2ccc(C)cc2)ccc1C`?
NPC1 promoter act: 3.98µM; Rab9 promoter act: 2.24µM; ELG1 genotoxic: inconclusive; SMN2 splice up: inconclusive; FLuc modulator: 6.01µM; KinaseGlo FLuc: inactive

Results for O=C(Nc1nc(-c2ccccn2)cs1)C1CCCC1 ?
NPC1 promoter act: inactive; Rab9 promoter act: inconclusive; ELG1 genotoxic: inactive; SMN2 splice up: inactive; FLuc modulator: 24µM; KinaseGlo FLuc: inactive

How did Cc1cc(C(=O)CSc2nc3ccc(Cl)cc3[nH]2)c(C)n1CC1CCCO1 (stereo not drawn) do in these assays?
NPC1 promoter act: inactive; Rab9 promoter act: inactive; ELG1 genotoxic: inactive; SMN2 splice up: inactive; FLuc modulator: inconclusive; KinaseGlo FLuc: inactive

What do the screens show for `CC(C)c1nc(SCc2c(F)cccc2Cl)c2c(=O)n(C)c(=O)n(C)c2n1`?
NPC1 promoter act: inactive; Rab9 promoter act: inactive; ELG1 genotoxic: inconclusive; SMN2 splice up: inactive; FLuc modulator: inactive; KinaseGlo FLuc: inactive

How did C/C(=N\NC(=O)c1csc(C)c1C)c1ccco1 do in these assays?
NPC1 promoter act: 3.98µM; Rab9 promoter act: 2.24µM; ELG1 genotoxic: 6.51µM; SMN2 splice up: 11.2µM; FLuc modulator: 7.57µM; KinaseGlo FLuc: inconclusive

Results for COc1ccccc1NC(CC(=O)c1ccccc1)C(=O)OCC(=O)c1ccc(F)cc1 (stereo not drawn) ?
NPC1 promoter act: inactive; Rab9 promoter act: inactive; ELG1 genotoxic: 1.6µM; SMN2 splice up: 5.6µM; FLuc modulator: 1.7µM; KinaseGlo FLuc: inactive

Results for CC(C)(C)n1ncc2c(=O)n(CC(=O)Nc3ccccc3)cnc21 ?
NPC1 promoter act: inactive; Rab9 promoter act: inactive; ELG1 genotoxic: inactive; SMN2 splice up: inactive; FLuc modulator: inactive; KinaseGlo FLuc: inactive

Results for Cc1cc(SCC#N)n2nc(C)c(-c3ccccc3)c2n1 ?
NPC1 promoter act: inactive; Rab9 promoter act: inactive; ELG1 genotoxic: inactive; SMN2 splice up: inactive; FLuc modulator: inconclusive; KinaseGlo FLuc: inactive

How did CCOC(=O)c1csc(NC(=O)c2cc(=O)c3ccccc3o2)n1 do in these assays?
NPC1 promoter act: inactive; Rab9 promoter act: inconclusive; ELG1 genotoxic: inactive; SMN2 splice up: inactive; FLuc modulator: 15µM; KinaseGlo FLuc: inactive

Results for Cn1c(/C=C/c2ccc(Cl)cc2)nc2ccccc2c1=O ?
NPC1 promoter act: 4µM; Rab9 promoter act: 2.8µM; ELG1 genotoxic: inconclusive; FLuc modulator: 3.8µM

Results for CCn1nc(C(=O)NCc2nnc3ccccn23)c2ccccc2c1=O ?
NPC1 promoter act: inactive; Rab9 promoter act: inactive; ELG1 genotoxic: inactive; FLuc modulator: inactive

How did C/C(=N\Nc1ccccc1)c1cc2ccccc2oc1=O do in these assays?
NPC1 promoter act: inactive; Rab9 promoter act: inactive; ELG1 genotoxic: inactive; FLuc modulator: 21.3µM; KinaseGlo FLuc: inactive

Results for COc1cccc(COCC(O)CN2CCC(C(N)=O)CC2)c1 (stereo not drawn) ?
NPC1 promoter act: inactive; Rab9 promoter act: inactive; ELG1 genotoxic: inactive; FLuc modulator: inactive

What do the screens show for `CC(C)(C)c1ccc(C(=O)NCCC(=O)Nc2cc(Cl)ccc2N2CCOCC2)cc1`?
NPC1 promoter act: inactive; Rab9 promoter act: inactive; ELG1 genotoxic: inactive; FLuc modulator: 21µM

How did Fc1ccc(C(NCCc2ccc(Cl)cc2)c2nnc(-c3ccccc3Cl)o2)cc1 (stereo not drawn) do in these assays?
SMN2 splice up: inactive; FLuc modulator: inactive

How did COc1cc(OC)cc(C(=O)NCCOc2ccccc2)c1 do in these assays?
NPC1 promoter act: 1.6µM; Rab9 promoter act: 1µM; ELG1 genotoxic: 12µM; SMN2 splice up: inactive; FLuc modulator: inconclusive; KinaseGlo FLuc: inactive

Results for COC(=O)c1sc(-c2ccc(C(C)(C)C)cc2)cc1NC(=O)c1ccccc1C(=O)O ?
NPC1 promoter act: inactive; Rab9 promoter act: inactive; ELG1 genotoxic: inactive; FLuc modulator: 11µM

Results for O=C(Nc1ccc(-c2nc3ccccc3[nH]2)cc1)c1ccccc1NS(=O)(=O)c1ccc(F)cc1 ?
NPC1 promoter act: inactive; Rab9 promoter act: inactive; ELG1 genotoxic: inactive; SMN2 splice up: inactive; FLuc modulator: inconclusive; KinaseGlo FLuc: inactive

Results for COc1ccc(Cn2c(O)c(C=Nc3ccc(OC)cc3)c3ccccc3c2=O)cc1 ?
NPC1 promoter act: inactive; Rab9 promoter act: inactive; ELG1 genotoxic: inactive; SMN2 splice up: inactive; FLuc modulator: inactive; KinaseGlo FLuc: inactive

What do the screens show for `Cc1nc(NC(C)C)c2cnn(CCc3ccccc3)c2n1`?
NPC1 promoter act: inactive; Rab9 promoter act: inconclusive; ELG1 genotoxic: 14.6µM; SMN2 splice up: inactive; FLuc modulator: inconclusive; KinaseGlo FLuc: inactive

What do the screens show for `O=C(Nc1ccc(OCc2ccccc2)cc1)Nc1ccccc1C(=O)NCCCN1CCOCC1`?
NPC1 promoter act: inactive; Rab9 promoter act: inactive; ELG1 genotoxic: inactive; FLuc modulator: 19µM

What do the screens show for `COc1ccc(-n2c(=S)[nH]c3sc4c(c3c2=O)CCN(C)C4)cc1`?
NPC1 promoter act: inactive; Rab9 promoter act: inactive; ELG1 genotoxic: inactive; FLuc modulator: inactive
